Z-score and composite z-score data for four molecules are collected here from PubChem BioAssay.

Test [1] can be described thus: optical density shifts of acrAB sulA E. coli – strain DRC41, OD650, 48 h, E. coli filamentation inducer project, primary screen (AID 1152).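 Note: E. coli MC1000 strain DRC41 lacking acrAB efflux pump and sulA.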 The following applies: higher = more signal, called active from +8 up or from −8 down.
Test [2] in a line: probe aLefty1 binding on compound microarray – biochemical, small-molecule microarray, 635/667 nm fluorescence, primary screen (AID 1153).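 Note: score merges spot fluorescence with signal-to-noise ratio from the scanned slide images.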 The following applies: higher = more signal.
Test [3] in a line: plasmodial surface anion channel blockers, osmotic lysis – cell-based, P. falciparum Indochina, OD700, 1 h, primary screen (AID 1154). The settings on record: P. falciparum Indochina infected RBC osmotic lysis, higher = more signal, called active from +8 up or from −8 down.
Test [4] in a line: plasmodial surface anion channel blockers, osmotic lysis – cell-based, P. falciparum Indochina, OD700, 2 h, primary screen (AID 1155).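 Note: lysis reports solute entry through the parasite surface anion channel PSAC.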 The following applies: P. falciparum Indochina infected erythrocytes, higher = more signal, called active from +8 up or from −8 down.
Test [5] in a line: changes in parasitized red cell lysis, either direction – P. falciparum Indochina, OD700, 3 h, PSAC antagonist project, primary screen (AID 1156). The following applies: P. falciparum-infected erythrocytes, osmotic lysis, higher = more signal, called active from +8 up or from −8 down.
Test [6] is described as follows: plasmodial surface anion channel blockers, osmotic lysis – cell-based, P. falciparum Indochina, OD700, 18 h, primary screen (AID 1157). The following applies: P. falciparum Indochina infected erythrocytes, osmotic lysis OD700, 18 h; higher = more signal, called active from +8 up or from −8 down.
Test [7] in a line: S6 kinase pathway phospho-S6 level changes – cell-based, A549, cytoblot, luminescence, serum-stimulated, primary screen (AID 1158).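 Note: serum-stimulated A549 lung adenocarcinoma cells; signal is phosphorylated S6 detected by cytoblot immunostaining with HRP secondary.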 The settings on record: 5 h, higher = more signal.
Test [8] concerns the target NADPH oxidase 2 (Homo sapiens) (UniProt P04839). Nature of the test: compounds shifting NOX2 Amplex Red fluorescence – cell-based, HEK293-NOX2, PMA-stimulated, NOX inhibitor project, primary screen (AID 1159). Note: test concentration not given here. The settings on record: 45 min, higher = more signal, called active from +8 up or from −8 down.
In test [9] the target is NADPH oxidase 4 (Homo sapiens) (UniProt Q9NPH5). In words: compounds shifting NOX4 Amplex Red fluorescence – cell-based, HEK293-NOX4, tetracycline-induced, NOX inhibitor project, primary screen (AID 1160). The settings on record: HEK293-NOX4, Amplex Red H2O2 fluorescence, 45 min; higher = more signal, called active from +8 up or from −8 down.
Chain of NADPH oxidase 4 (Homo sapiens) (Q9NPH5 whole entry, looked up): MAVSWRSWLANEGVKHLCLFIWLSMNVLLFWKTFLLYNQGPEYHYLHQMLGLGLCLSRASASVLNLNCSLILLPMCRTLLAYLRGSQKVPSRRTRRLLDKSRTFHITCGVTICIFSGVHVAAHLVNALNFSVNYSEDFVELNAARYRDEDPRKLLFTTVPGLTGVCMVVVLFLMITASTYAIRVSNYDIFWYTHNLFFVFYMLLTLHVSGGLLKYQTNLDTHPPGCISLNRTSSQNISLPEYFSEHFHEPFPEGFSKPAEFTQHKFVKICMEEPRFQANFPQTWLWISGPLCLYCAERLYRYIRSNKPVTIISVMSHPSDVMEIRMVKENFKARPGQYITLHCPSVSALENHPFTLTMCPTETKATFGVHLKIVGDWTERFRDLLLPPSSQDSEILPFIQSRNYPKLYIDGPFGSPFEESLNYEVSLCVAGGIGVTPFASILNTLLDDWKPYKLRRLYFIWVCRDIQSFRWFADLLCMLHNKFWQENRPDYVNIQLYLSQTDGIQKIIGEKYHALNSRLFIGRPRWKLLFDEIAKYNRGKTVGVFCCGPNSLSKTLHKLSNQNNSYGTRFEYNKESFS
Test [10] deals with NADPH oxidase 5 (Homo sapiens) (UniProt Q96PH1). In words: compounds shifting NOX5 Amplex Red fluorescence – cell-based, HEK293-NOX5, NOX inhibitor project, primary screen (AID 1161). The settings on record: HEK293-NOX5, ionomycin, 45 min, higher = more signal.
Chain of NADPH oxidase 5 (Homo sapiens) (Q96PH1 whole entry, looked up): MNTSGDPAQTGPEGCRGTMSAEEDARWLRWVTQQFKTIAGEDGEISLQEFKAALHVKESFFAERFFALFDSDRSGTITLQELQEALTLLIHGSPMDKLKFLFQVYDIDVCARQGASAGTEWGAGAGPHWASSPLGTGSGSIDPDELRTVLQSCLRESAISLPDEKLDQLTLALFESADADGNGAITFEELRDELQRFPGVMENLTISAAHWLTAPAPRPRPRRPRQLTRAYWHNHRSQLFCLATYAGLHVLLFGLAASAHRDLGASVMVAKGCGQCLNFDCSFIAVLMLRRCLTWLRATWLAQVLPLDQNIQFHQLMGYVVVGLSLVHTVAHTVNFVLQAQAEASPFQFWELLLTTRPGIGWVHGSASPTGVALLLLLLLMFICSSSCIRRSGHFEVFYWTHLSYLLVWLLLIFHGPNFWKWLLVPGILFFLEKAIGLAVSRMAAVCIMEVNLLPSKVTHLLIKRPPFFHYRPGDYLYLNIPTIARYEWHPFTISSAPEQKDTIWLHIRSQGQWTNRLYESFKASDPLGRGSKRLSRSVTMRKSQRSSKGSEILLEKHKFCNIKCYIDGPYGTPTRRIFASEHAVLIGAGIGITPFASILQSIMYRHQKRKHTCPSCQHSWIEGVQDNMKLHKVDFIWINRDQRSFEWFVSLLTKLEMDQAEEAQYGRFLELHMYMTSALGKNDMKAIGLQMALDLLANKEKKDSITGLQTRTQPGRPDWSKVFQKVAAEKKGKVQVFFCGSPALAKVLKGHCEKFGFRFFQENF
Test [11] can be described thus: compound effects on lung adenocarcinoma cell viability – A549, calcein-AM fluorescence, 48 h, basal, profiling panel (AID 1162). Note: test concentration not given here. The following applies: higher = more signal.
Test [12] in a line: compound effects on differentiated 3T3-L1 adipocyte viability – cell-based, 3T3-L1 adipocytes, calcein-AM fluorescence, 48 h, basal, profiling panel (AID 1163). Note: test concentration not given here. The settings on record: 3T3-L1 adipocytes viability, higher = more signal.
A short description of test [13]: compound effects on hepatocellular carcinoma cell viability – HepG2, calcein-AM fluorescence, 48 h, basal, profiling panel (AID 1164). Note: test concentration not given here. The following applies: higher = more signal.
Test [14] in a line: compound effects on multiple myeloma cell viability – MM1S, calcein-AM fluorescence, 48 h, basal, profiling panel (AID 1165).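 Note: viability of MM1S multiple myeloma cells under basal unstimulated conditions; test concentration not given here.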 The settings on record: higher = more signal.
Test [15] can be described thus: calcein-AM signal in unstimulated myeloma cells – cell-based, calcein-AM fluorescence, 48 h, PK04 Diversity Set, profiling panel (AID 1166).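 Note: cells grown under basal conditions without added stimulus; test concentration not given here.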 The following applies: RPMI8226 myeloma viability, higher = more signal.
A short description of test [16]: JC-1 mitochondrial signal, unstimulated HepG2 cells – cell-based, JC-1 fluorescence, 24 h, 100 nL compound, profiling panel (AID 1167). Note: test concentration not given here. The settings on record: HepG2 mitochondrial potential, higher = more signal.
Test [17] in a line: JC-1 mitochondrial signal, unstimulated adipocytes – cell-based, JC-1 fluorescence, 3T3-L1 adipocytes, 24 h, 100 nL compound, profiling panel (AID 1168). Note: test concentration not given here. The settings on record: JC-1 mitochondrial fluorescence, higher = more signal, called active from +8 up or from −8 down.
Test [18] can be described thus: JC-1 mitochondrial signal, unstimulated myeloma cells – cell-based, JC-1 fluorescence, RPMI8226, 24 h, 100 nL compound, profiling panel (AID 1169). Note: test concentration not given here. The settings on record: JC-1 mitochondrial potential fluorescence, higher = more signal.
Test [19] is described as follows: JC-1 mitochondrial signal, unstimulated MM1S myeloma – cell-based, JC-1 fluorescence, 24 h, 100 nL compound, profiling panel (AID 1170). Note: test concentration not given here. The settings on record: MM1S mitochondrial potential, higher = more signal.
Test [20] is described as follows: resazurin metabolic signal in A549 cells – cell-based, resazurin fluorescence, 24 h, PK04 Diversity Set, profiling panel (AID 1171). Note: test concentration not given here. The settings on record: A549 viability, higher = more signal, called active from +8 up or from −8 down. A general note: The colour change of resazurin is a common sign of viable cells or microbes.

Activity calls are given as the source filed them.

Chain of NADPH oxidase 2 (Homo sapiens) (P04839 whole entry, looked up): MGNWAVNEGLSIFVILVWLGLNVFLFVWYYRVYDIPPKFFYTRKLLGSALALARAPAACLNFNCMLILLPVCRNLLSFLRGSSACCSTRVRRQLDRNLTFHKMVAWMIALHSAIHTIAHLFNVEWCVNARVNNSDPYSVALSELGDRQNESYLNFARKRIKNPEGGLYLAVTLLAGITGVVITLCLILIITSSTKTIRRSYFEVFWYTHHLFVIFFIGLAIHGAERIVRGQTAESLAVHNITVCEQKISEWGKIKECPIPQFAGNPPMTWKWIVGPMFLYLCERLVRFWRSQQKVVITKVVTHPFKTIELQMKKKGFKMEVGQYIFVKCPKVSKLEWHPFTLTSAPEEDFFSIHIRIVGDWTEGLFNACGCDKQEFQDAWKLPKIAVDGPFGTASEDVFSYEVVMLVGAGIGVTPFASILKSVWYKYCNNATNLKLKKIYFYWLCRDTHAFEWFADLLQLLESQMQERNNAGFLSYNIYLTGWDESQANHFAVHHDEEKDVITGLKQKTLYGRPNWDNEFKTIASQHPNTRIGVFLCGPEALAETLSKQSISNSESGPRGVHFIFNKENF

In the case of `CCCC[C@@H]1C[C@H]1[C@@H](NC(=O)c1cccnc1)c1ccc(-c2ccccc2)cc1`, the z-score was -2.22 (inactive) in [1]; 3.12 (inactive) in [3]; 0.818 (inactive) in test [4]; 0.219 (inactive) in [5]; 0.445 (inactive) in [6]; -0.0675 in [7]. The z-score in test [8] was -1.01 (inactive); in test [9], -1.52 (inactive); in test [10], 0.353; in [11] it was -1.42; in test [12], -0.438; in test [13] it was -0.886. In addition, the z-score was -1.14 in test [14]; -2.21 in test [15]; -0.608 in test [16]; -1.18 (inactive) in [17]; -0.642 in test [18]; -1.13 in test [19]. Besides, the z-score in test [20] is 3.07 (inactive). Further, the composite z-score in [2] is -0.105.
`COC(=O)[C@@]1(Cc2ccc(F)cc2)[C@H]2c3cc(C(=O)N4CCCC4)n(CCc4c[nH]c5ccc(OC)cc45)c3C[C@H]2CN1C(=O)c1ccccc1`: the z-score in test [1] is -1.06 (inactive); in [3], 4.03 (inactive); in [4], -0.165 (inactive); in test [5], 0.217 (inactive); in test [6] it was -0.583 (inactive); in [7], 1.03. Also, the z-score in [8] was -3.07 (inactive); in test [9] it was 0.118 (inactive); in test [10] it was -2.39; in test [11] it was -2.28; in [12], 0.787; in test [13] it was -0.906. Moreover, the z-score in test [14] is -2.13; in test [15], -4.1; in test [16], 1; in [17] it was -1.33 (inactive); in test [18], -0.917; in [19], -2. The z-score in test [20] is -1.63 (inactive). Besides, the composite z-score in test [2] stood at 1.97.
As to `CC(C)CCC[C@@H](C)[C@H]1CC[C@@]2(C)C3=C(CC[C@]12C)[C@@]1(C)CC[C@H](OC(=O)c2ccc(Br)cc2)C(C)(C)C1CC3` (stereo not given in full), the z-score in [1] is 3.37 (inactive); in [3], -0.571 (inactive); in test [4] it was -0.957 (inactive); in test [5], -0.149 (inactive); in test [6], -2.39 (inactive); in [7], 1.62. The z-score is -1.07 (inactive) in [8]; 0.175 (inactive) in test [9]; 0.929 in test [10]; 0.986 in test [11]; 0.889 in [12]; 2.04 in test [13]. In addition, the z-score in test [14] is 0.109; in test [15] it was -0.269; in [16], 1.14; in test [17], 0.599 (inactive); in test [18], 0.717; in test [19], -0.902. Moreover, the z-score in test [20] was -0.255 (inactive). In test [2], the composite z-score was -0.0559.
With `CCCN1C(=O)[C@]2(Cc3ccccc3)N=C(c3ccc(OCCCO)cc3)O[C@@H]2c2ccccc21`, the z-score in test [1] was 0.655 (inactive); in test [3], 34 (active); in test [4], 27.2 (active); in test [5], 1.25 (inactive); in [6], 4.25 (inactive); in test [7], 1.56. Further, the z-score is -2.25 (inactive) in test [8]; 0.187 (inactive) in [9]; -1.27 in test [10]; 0.0649 in test [11]; 0.932 in test [12]; -1.26 in test [13]. Also, the z-score in test [14] is -1.26; in test [15], -4.03; in test [16] it was 0.596; in test [17] it was 2.77 (inactive); in [18] it was -1.21; in [19] it was -1.1. For the same molecule, the z-score in test [20] is -0.593 (inactive). In test [2], this molecule gave a composite z-score of 0.268.
